# This is a sample that favours compounds with a hit; in the whole collection about 4.7% have one here.
# DRD3 antagonist: blocks the human D3 dopamine receptor. P35462. D3R cells, DiscoveRx beta-arrestin luminescence, antagonist mode; active compounds read low. max response, negative = inhibition, %. 360,000 tested, 2.5% active; in the data active = max response below about -50%; inconclusive = no clear call, values can overlap the other calls; note: % is set by controls: 0 for no effect and ±100 for the full control effect
# Target sequence (P35462 whole entry, looked up): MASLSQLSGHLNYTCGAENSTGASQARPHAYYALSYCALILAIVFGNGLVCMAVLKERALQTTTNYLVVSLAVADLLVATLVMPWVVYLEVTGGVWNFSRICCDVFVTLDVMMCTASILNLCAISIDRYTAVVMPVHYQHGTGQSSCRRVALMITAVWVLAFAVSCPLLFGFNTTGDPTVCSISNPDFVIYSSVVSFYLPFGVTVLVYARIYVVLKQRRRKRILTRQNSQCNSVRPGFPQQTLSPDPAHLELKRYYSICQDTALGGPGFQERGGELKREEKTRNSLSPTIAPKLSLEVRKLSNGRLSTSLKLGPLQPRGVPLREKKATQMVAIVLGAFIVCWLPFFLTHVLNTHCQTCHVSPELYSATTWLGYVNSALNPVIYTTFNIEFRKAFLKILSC
#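 Cells expressing the human receptor were seeded at 1500 cells/well, incubated overnight at 37 degrees C in 5% CO2, then exposed to library compounds with dopamine controls for 90 minutes at 37 degrees C before luminescent detection.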
# TGFb SMAD3 inh: blocks TGF-b signaling. 410,000 tested, 1.2% active. HepG2 CAGA-GFP TGF-b/SMAD3 reporter, GFP fluorescence, 18 h; TGF-beta stimulated, 500 pg/mL final. Potency, µM (doses to about 46.1 µM), for inactives: at the top dose activity, negative = inhibition, most hits filed as inhibitors. AID 588855; note: potency is the fitted concentration of half-maximal effect; % is set by controls: 0 for no effect and ±100 for the full control effect; nearly all actives have a fitted effect of over 65% in size
#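 HEPG2 CAGA-GFP, 1000 cells/well; 2 h settle, 37 C; cpd via pin tool; TGF-b 500 pg/mL final; 18 h, 37 C; GFP imaging ex488/em500-530; %Activity normalised to -TGF-b and +DMSO controls; CRC fit, curve class.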
# ATXN viability: viability counter-screen for ATXN expression inhibitors. Potency, µM (doses to about 56.7 µM), actives largely listed as cytotoxic. 400,000 tested, 0.49% active. S2 cells (HEK-293 line with an ATXN2-luciferase reporter) viability, CellTiter-Fluor protease fluorescence, 24 h; note: potency is the fitted concentration of half-maximal effect; nearly all actives have a fitted effect of over 40% in size
# ATXN2 expr inh: ATXN2 expression inhibition; HEK-293 ATXN2-luciferase reporter, luminescence, 24 h; Potency, µM (series often up to 57 µM), without a hit: at the top dose activity change, negative = inhibition, hits mostly inhibitors; 360,000 tested, 0.72% active; AID 1745845; note: potency is the fitted concentration of half-maximal effect; % is set by controls: 0 for no effect and ±100 for the full control effect; nearly all actives have a fitted effect of over 55% in size
#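 qHTS (up to 57 uM final) was run with 24 h compound exposure of reporter cells at 37 °C. Each well was multiplexed: SteadyGlo luminescence measured ATXN2-luciferase expression after a fluorogenic Gly-Phe-AFC viability readout (25 uM final).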
# HepG2 tox: counter-screen for TGF-b inhibitors: cytotoxicity in HepG2 cells. AID 588856. Potency, µM (highest dose often 46.1 µM), without a hit: top-dose activity change, negative = cytotoxicity, most hits filed as cytotoxic. 410,000 tested, 0.76% active. HepG2 CAGA-GFP viability, ATP luminescence, 18 h; note: potency is the fitted concentration of half-maximal effect
#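 HepG2 CAGA-GFP cells (1000/well, DMEM with 1% FBS) received compound, then TGF-beta at 500 pg/mL final, and were incubated 18 hours at 37 degrees C. Viability was read by CellTiter-Glo luminescence. Media-only wells were set as complete cell-killing and DMSO as no toxicity.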
# D3 ag: D3 dopamine receptor (human) agonism; P35462; D3R DiscoveRx beta-arrestin cells, luminescence, 90 min; max activation, %; 410,000 tested, 0.58% active; AID 652048; in the data active = max activation above about 30%; note: 0% is about no effect
#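 Cells at 1500/well, incubated overnight, then treated with pinned compounds (dopamine as control) for 90 min at 37 degrees C. DiscoveRx reagent added for 30 - 60 minutes at room temperature; luminescence read.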
# * marks the source's active call; other numbers are inactive results; i = inactive; u = inconclusive; x = no result given; [ ] = remark or other dose. Unless noted, calls come from the whole dose curve; as a rule, active = well fitted curve in the direction sought with a large enough effect; inconclusive = small, poorly fitted or top-dose-only effect, or another doubt; inactive = no such curve, though single readings can be large; an effect the other way counts as inactive or inconclusive.
SMILES,DRD3 antagonist,TGFb SMAD3 inh,ATXN viability,ATXN2 expr inh,HepG2 tox,D3 ag
C=C(COC(=O)CCC(=O)O)CC1CC(O)[C@]2(C)OC3CC4OC5C[C@]6(C)O[C@]7(C)CCC8OC9C[C@]%10(C)OC%11C(C)=CC(=O)OC%11CC%10OC9C[C@@H](C)C8OC7CC6O[C@]5(C)C/C=C\C4OC3CC2O1 (stereo not given in full),5,-6%,i,4%,x,-7
F/C(COc1ccc2c(c1)[nH]c1ccccc12)=C1/CN2CCC1CC2,x,x,x,x,x,-14
COC(=O)c1ccc(CN2CCN(Cc3ccccc3)CC2)cc1,-81*,-14%,i,-10%,47%,-74
Cc1ccc(N2C(=O)NC(=O)/C(=C/C=C/c3ccco3)C2=O)cc1,u,11µM*,u,u,-31%,1
CC1(C)COC(Nc2cccc(Cl)c2)=N1,-55*,-1%,i,9%,-9%,14
COc1cccc2c1C(=O)c1c(O)c3c(c(O)c1C2=O)CC(O)(C(C)=NO)CC3OC1CC(N)C(O)C(C)O1 (stereo not given),16,6.3µM*,u,1.6µM*,3%,-16
COc1cc(OC)c(NS(=O)(=O)c2cc(-c3cnc(C4CC4)o3)ccc2C)cc1Cl,x,u,u,-2%,-30%,-14
CC(C)(O)/C=C/C(=O)[C@](C)(O)C1[C@H](O)C[C@@]2(C)C3CC=C4C(C[C@H](O)[C@@H](O)C4(C)C)[C@]3(C)C(=O)C[C@]12C (stereo not given in full),87,0.71µM*,u,u,3%,3
CN1CCCC(C(O)(c2ccccc2)c2ccccc2)C1 (stereo not given),1,-3%,i,x,4%,0
ClC1=C(Cl)[C@]2(Cl)[C@@H]3[C@H]4C[C@H]([C@@H]5O[C@H]45)[C@@H]3[C@@]1(Cl)C2(Cl)Cl,x,x,x,x,x,3
COc1ccccc1CNCCc1ccc(F)cc1,-55*,-3%,i,-28%,-24%,-17
CC1(C)CC(=O)C2=C(C1)NC(=O)C21C(C(=O)OC(C)(C)C)=C(N)Oc2ccc(Br)cc21 (stereo not given),30,-9%,i,-24%,-6%,31*
O=[N+]([O-])c1cccc(CN2CCN(Cc3ccc(Br)cc3)CC2)c1,-102*,-12%,i,-28%,-23%,-7
CC/C(=C\C=C\[C@@H]1C=C[C@@H]2CCC[C@H]2[C@@H]1C(=O)c1ccc[nH]1)[C@@H]1O[C@@H]([C@@H](C)C(=O)O)CC[C@@H]1C,9,11µM*,u,u,16µM*,3
O=P1(Oc2ccccc2)CC=CC(COC(c2ccccc2)(c2ccccc2)c2ccccc2)O1 (stereo not given),x,16µM*,x,x,-19%,x
CN1CCN=C(c2ccccc2)c2cc(Cl)ccc21,x,x,i,x,x,-1
CCN1CCN(Cc2ccccc2C)CC1,-66*,6%,i,3%,-13%,-13
CCOC(=O)[C@]12Cc3cc4ccccc4cc3[C@H]1N(Cc1ccccc1)C(=O)c1cc(OC)ccc12,-20,x,32µM*,20µM*,x,-1
Cn1c(NN=O)nc2ccccc21,1,u,14µM*,u,-25%,1
CCCC[N+]1(C)[C@H]2CC(OC(=O)[C@H](CO)c3ccccc3)C[C@H]1[C@H]1O[C@H]12 (stereo not given in full),x,x,x,4%,x,x
Cn1cc(C(=O)c2ccccc2)c2ccccc21,-9,-10%,i,-22%,-27%,-11
CC(=O)Nc1cccc(-c2ccnc3c2CC(C(=O)NCc2ccco2)O3)c1 (stereo not given),-26,3%,i,8%,2%,-5
NCC(=O)c1ccc(Br)cc1,x,u,x,x,-30%,x
CCCCC[C@@H]1CCCCC[C@@H](O)C[C@H](O)[C@H](O)/C=C/C(=O)O1,-25,x,i,6%,x,6
Cc1ccc(CN(C)C(=O)c2cccc(S(=O)(=O)N3CCN(c4ccccc4)CC3)c2)cc1,0,u,u,-25%,-9%,-3
SMILES,DRD3 antagonist,TGFb SMAD3 inh,ATXN viability,ATXN2 expr inh,HepG2 tox,D3 ag
COc1cc(C[C@H](C)N)c(OC)cc1C,x,x,u,x,x,-20
CC(=O)Nc1cc(-c2cccc(C(=O)N(C)C)c2)cn2c(-c3cccc(C(F)(F)F)c3)cnc12,-6,0%,u,0%,-20%,-11
COc1ccc(-n2nnnc2C(c2cccs2)N2CCC(n3c(=O)[nH]c4ccccc43)CC2)cc1 (stereo not given),62,u,u,u,-3%,7
COC(=O)[C@@H]1[C@@H](C(=O)OC)C2(c3ccccc3-c3ccccc32)N(c2ccc(Cl)cc2)N1C#N,-76*,u,7.1µM*,7.1µM*,11µM*,-3
CNC(=S)NC1CC2CCCC(C1)N2CC(C)C (stereo not given),15,-3%,i,1%,16%,-8
CCOC(=O)[C@]12Cc3cc4ccccc4cc3[C@H]1N(Cc1ccccc1)C(=O)c1ccccc12,u,x,20µM*,u,x,-4
CNc1ccc(C(=O)CC(O)CCC(C)C2OC(=O)CC(O)CC(=O)CC(O)CC(O)CC(O)CC(O)CC3(O)CC(O)C(C(=O)OC)C(CC(O[C@@H]4O[C@H](C)[C@@H](O)[C@H](N)[C@@H]4O)/C=C/C=C/C=C/C=C/C=C/C=C/C=C/C2C)O3)cc1 (stereo not given in full),x,x,x,x,x,8
CN1CN(c2ccccc2)C2(CCN(CCCSc3ccccc3NC(=O)/C=C/c3ccccc3)CC2)C1=O,-107*,u,i,u,-2%,-10
CCNC1(c2cccs2)CCCCC1=O (stereo not given),x,x,i,x,x,-10
FC(F)(F)c1ccc2c(c1)N(CCCN1CCN(CCCl)CC1)c1ccccc1S2,-78*,u,u,u,-76%,-18
c1ccc2c(c1)Sc1ccccc1N2C[C@@H]1CN2CCC1CC2,x,x,i,x,x,-8
O=C(Cc1ccccc1)N1CCN(Cc2ccc([N+](=O)[O-])cc2)CC1,1,-2%,i,-19%,-1%,-7
COc1ccc(S(=O)(=O)N(C)C[C@H]2Oc3c(NC(=O)NC4CCCCC4)cccc3C(=O)N([C@H](C)CO)C[C@@H]2C)cc1,u,u,u,u,-15%,-21
COc1cc(/C=C2\C(=O)NC(=O)N(c3ccccc3)C2=O)cc(OC)c1OC,39,-23%,i,-2%,9%,-12
CCc1ccc(N2C(=O)NC(=O)/C(=C\C=C\c3ccco3)C2=O)cc1,-15,u,10µM*,x,-33%,-3
CCOC(=O)N1CCN(c2ncc3c(n2)CC(c2ccccc2O)CC3=O)CC1 (stereo not given),x,-18%,u,-20%,-24%,7
c1ccc(-c2nn(-c3ccccc3)[n+](-c3ccccc3)n2)cc1,3,10µM*,u,u,-52%,6

# Screens from PubChem BioAssay.
